# UBC13 polyUb: human UBC13 polyubiquitination inhibition; inhibition, % at 20 µM; UBC13 polyubiquitin chain formation, TR-FRET; 330,000 compounds, 0.47% hits; P61088; AID 485273; in the data active = inhibition above about 45%, passing the limit was not always enough
# SUMO HTRF inh: inhibitors of human SUMOylation (UBC9) | P63279 | HTRF SUMOylation assay, SAE1/SAE2 + UBC9, in vitro | inhibition, % at 35 µM | 290,000 compounds, 0.36% hits | AID 2006; in the data active = inhibition above about 50%, passing the limit was not always enough
# GRIN3A LBD mod: NR3A (human) ligand-binding domain modulation; Tm shift relative to glycine control, % at 25 µM; NR3A LBD differential scanning fluorimetry, Tm shift; 0% = protein alone, 100% = glycine-bound protein; 340,000 compounds, 2.5% hits;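 active = melting temperature shift of at least 10% of the positive control shift, at one fixed dose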
# HGIII-sPLA2 inh: Blocks human group III sPLA2 activity; QFRET BODIPY PC-A2 liposome hydrolysis, fluorescence; inhibition, % at 12.2 µM; AID 743126; 370,000 compounds, 0.56% hits;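 active = inhibition above mean plus 3 SD of compounds lying within the high and low control bounds, cut at about 19% in these data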
# Target sequence (Q9NZ20 whole entry, looked up): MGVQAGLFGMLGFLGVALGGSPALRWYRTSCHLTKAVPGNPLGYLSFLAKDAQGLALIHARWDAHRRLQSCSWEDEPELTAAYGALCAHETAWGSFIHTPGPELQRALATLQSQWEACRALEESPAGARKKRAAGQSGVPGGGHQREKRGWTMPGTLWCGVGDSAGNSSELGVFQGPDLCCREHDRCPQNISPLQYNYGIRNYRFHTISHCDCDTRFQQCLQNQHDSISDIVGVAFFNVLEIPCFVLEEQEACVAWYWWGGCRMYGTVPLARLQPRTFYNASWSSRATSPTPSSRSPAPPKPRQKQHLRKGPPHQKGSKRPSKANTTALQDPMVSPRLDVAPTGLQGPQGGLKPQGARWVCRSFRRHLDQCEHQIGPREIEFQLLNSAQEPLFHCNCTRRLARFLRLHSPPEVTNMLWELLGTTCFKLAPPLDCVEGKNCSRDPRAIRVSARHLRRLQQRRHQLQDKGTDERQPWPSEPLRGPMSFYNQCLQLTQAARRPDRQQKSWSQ
# Hits are given with their value; 0 = inactive; ? = inconclusive; - = not tested or not shown. Rows were chosen to be rich in hits. Some 3.3% of all compounds tested hit in one or more screens of this group.
SMILES,UBC13 polyUb,SUMO HTRF inh,GRIN3A LBD mod,HGIII-sPLA2 inh
COc1ccc(NC(=S)Nc2cccc3cnccc23)cc1,0,94,0,0
Cc1cccc(C(=O)Nc2nc3ncccn3c2-c2ccc(C(F)(F)F)cc2)c1,-,-,-,0
CCOC(=O)c1sc(=S)n(Cc2ccccc2)c1C,0,0,14,0
O=C(NCC(c1cccnc1)N1CCN(c2ccccc2)CC1)OCc1ccccc1 (configuration not stated),0,0,0,0
Cc1ccc(C(=O)Nc2ccc(C(=O)N/N=C/c3ccc(C)o3)cc2)cc1,0,0,15.3,0
CCCCC(=O)N[C@H]1CC[C@@]23CCCN2C(=O)CCC[C@H]3[C@H]1C,-,-,-,0
CC(=O)N1CCCN(S(=O)(=O)c2ccc3c(c2)oc(=O)n3C)CC1,-,-,-,0
CCOC(=O)c1cn(Cc2ccc(Cl)cc2Cl)c2cc(C)nn2c1=O,0,0,0,0
Cc1cc(S(=O)(=O)N2CCOCC2)ccc1OCC(=O)Nc1ccc(F)cc1,0,0,0,0
CC1CCN(S(=O)(=O)c2cccc(C(=O)Nc3nncs3)c2)CC1,0,0,17,0
Cc1cccc(NC(=O)c2nc[nH]c2C(=O)Nc2cccc(C)c2)c1,0,0,0,0
CN(C)S(=O)(=O)c1cccc(NC(=S)Nc2cccc3cnccc23)c1,-,99,0,0
COc1ccc(S(=O)(=O)Nc2cc(SCC(=O)O)c(O)c3ccccc23)cc1,0,57,0,0
Cc1ccc(Nc2ccc(C(=O)NCCc3ccccc3)cn2)cc1,0,0,24,0
Nc1ccc2nn(-c3ccccc3)nc2c1,0,66,0,0
Cc1cccc(NC(=O)N2CCC(N(C)CCC(C)C)CC2)c1,-,-,-,0
Cc1ccc2cc(CCNC(=O)c3cc4ccccc4o3)c(=O)[nH]c2c1C,0,0,0,0
C[N+]1(CCC(=O)c2ccccc2)CCCCC1,0,0,10.2,0
COc1ccc(C2CC(c3cccc(Cl)c3)=NN2c2ccc(S(N)(=O)=O)cc2)cc1 (configuration not stated),-,-,28.4,0
O=S1(=O)c2c(cccc2N2CCC[C@@H]2CO)OCCCN1C1CC1,-,-,-,0
CCOC(=O)Cc1nc(N2CCN(C=O)CC2)c2c(C)c(C(=O)OCC)sc2n1,-,-,-,0
N#Cc1ccc(/C=C/C(=O)c2ccccc2)cc1,0,0,12,0
O=C(/C(=N/N=C/c1ccc(O)c(O)c1)c1ccccc1)c1ccccc1,0,0,21.2,0
CC(=O)c1ccc(Sc2ccccc2)cc1,?,0,0,0
CC(C)[C@@H](C(=O)NC1CCN(Cc2ccccc2)CC1)N1C(=O)N2CCc3c([nH]c4ccccc34)[C@@]2(C)C1=O,0,0,37,0
SMILES,UBC13 polyUb,SUMO HTRF inh,GRIN3A LBD mod,HGIII-sPLA2 inh
CCCCC#Cc1ccccc1COC[B-](F)(F)F,-,-,-,0
COc1ccccc1/C=N/NC(=O)CSc1cc(C)nc2ccccc12,0,0,0,0
Cc1ccc(C(=O)NC(C)c2ccccc2)cc1S(=O)(=O)N1CCOCC1 (configuration not stated),0,0,0,0
Cc1cccc(NC(=S)/N=C(\N)Nc2nc(C)c3ccc(C)cc3n2)c1,0,0,0,0
C[C@H]1[C@H](NC(=O)c2ccc(C(C)(C)C)cc2)CC[C@@]23CCCN2C(=O)CCC[C@@H]13,-,-,-,0
COc1ccc(NC(=O)c2ccc(N3C(=O)C4CC=C(Cl)CC4C3=O)cc2)cc1 (configuration not stated),0,0,18,0
C[C@@H]1COc2cc(N3CCCC3)ccc2S(=O)(=O)N1C,-,-,-,0
NNC(=O)c1cc(-c2ccc(N)cc2)nc2ccc(Br)cc12,0,0,18,0
COc1ccc2nc(C)cc(SCC(=O)N/N=C/c3ccccc3)c2c1,0,0,0,0
CCOC(=O)c1ccc2nc(Nc3nc4ccc(F)cc4s3)sc2c1,0,0,28,0
COc1ccc(-c2nnn3c2Cn2c4ccccc4c(=O)n2[C@@H](C(C)C)C3)cc1,-,-,-,0
Cc1nc(Nc2ccccc2)sc1C(=O)Nc1ccccc1,0,0,38,0
O=C(Cc1nnc(NC(=O)c2ccccc2)s1)N/N=C/c1ccco1,0,0,0,0
O=C(CC1CCCC1)N1CC[C@H]2[C@H](CCCN2Cc2cc(F)cc(F)c2)C1,-,-,-,0
Cc1cccc(C)c1Nc1nnc(SCC(=O)Nc2ncc(C(F)(F)F)cc2Cl)s1,0,0,12,0
CCOCc1cc(CN2CCC(n3nccc3NC(=O)C3CC3)CC2)ccc1OC,0,0,0,0
Cc1cc(NCCCn2ccnc2)n2nc(-c3ccc(Cl)cc3)cc2n1,0,0,0,0
O=C(CNc1cccc(C(F)(F)F)c1)N/N=C/c1cn(-c2ccccc2)nc1-c1ccccc1,0,0,34,0
O=C1Nc2cc(C(=O)NCCCN3CCOCC3)ccc2S/C1=C/c1ccccc1F,0,0,0,0
COc1cccc(C(=O)Nc2nc(-c3ccncc3)cs2)c1,0,0,0,0
COc1ccc(Cn2ccc3ccc(-c4ccc5ccn(Cc6ccc(OC)cc6)c5c4)cc32)cc1,-,-,-,0
COc1ccc(S(=O)(=O)Nc2cc(Sc3ncn[nH]3)c(O)c3ccccc23)cc1,-,88,-,0
O=C(CCc1nc(-c2ccccc2F)no1)NCCc1c[nH]c2ccccc12,-,-,-,0
Cc1nc(Nc2cccc(F)c2)c2oc3ccccc3c2n1,0,0,28,0
N/C(=N\N=C\c1ccc2c(c1)OCO2)SC1CC(=O)N(c2ccc(C(=O)O)cc2)C1=O (configuration not stated),0,0,0,0
SMILES,UBC13 polyUb,SUMO HTRF inh,GRIN3A LBD mod,HGIII-sPLA2 inh
Cc1nc(NC(=O)c2ccccc2)sc1-c1csc(Nc2ccc(Cl)cc2)n1,0,0,-,-
Cc1nc(Nc2ccc(S(N)(=O)=O)cc2)sc1C(=O)Nc1ccccc1,0,0,33,0
COc1cc(NC(=O)c2cc(-c3cccnc3)nc3ccc(Br)cc23)cc(OC)c1,0,0,10,0
COc1ccc(/C=N\NC(=O)CCN2CCN(c3ccccc3)CC2)cc1OC,0,0,0,0
c1ccn(-c2ccc(-c3noc(CCc4ccncc4)n3)cc2)c1,-,-,-,0
O=C(N[C@@H]1CCCc2c1cnn2-c1ccc(F)cc1F)c1ccccn1,-,-,-,0
